FLuc counter: qHTS profiling assay for firefly luciferase inhibitor/activator using purifed enzyme and Km concentrations of substrates (counterscreen for miR-21 project); Potency, µM (highest dose often 57.5 µM), without a hit: top-dose activity change, negative = inhibition, most hits filed as inhibitors; purified FLuc, Km substrates, luminescence inhibition; hit rate 6.9% among 360,000; Luciferin 4-monooxygenase (Photinus pyralis), P08659;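 note: plate controls were vehicle for no effect and reference inhibitor for full effect; nearly all actives have a fitted effect of over 55% in size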
Target sequence (P08659 whole entry, looked up): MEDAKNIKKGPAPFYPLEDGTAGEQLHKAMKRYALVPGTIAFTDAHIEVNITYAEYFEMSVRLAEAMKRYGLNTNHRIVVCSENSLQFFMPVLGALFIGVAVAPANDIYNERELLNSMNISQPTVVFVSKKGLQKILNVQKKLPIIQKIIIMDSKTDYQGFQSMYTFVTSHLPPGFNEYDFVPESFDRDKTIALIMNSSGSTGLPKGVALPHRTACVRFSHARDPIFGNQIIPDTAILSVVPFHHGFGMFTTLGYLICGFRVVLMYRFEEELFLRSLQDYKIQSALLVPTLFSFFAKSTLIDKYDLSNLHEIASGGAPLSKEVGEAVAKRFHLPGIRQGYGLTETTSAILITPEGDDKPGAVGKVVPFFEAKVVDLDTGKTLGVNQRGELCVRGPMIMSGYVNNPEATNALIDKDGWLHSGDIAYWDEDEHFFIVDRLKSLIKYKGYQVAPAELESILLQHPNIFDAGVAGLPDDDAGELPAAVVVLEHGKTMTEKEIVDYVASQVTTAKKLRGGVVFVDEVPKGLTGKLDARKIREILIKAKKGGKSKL
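Purified P. pyralis luciferase (10nM final) with 10uM D-luciferin and 10uM ATP (Km levels) in 50mM Tris acetate pH 7.5, 10mM Mg acetate, 0.01% Tween-20, 0.05% BSA; qHTS 6-point titration, ~60 µM downward; luminescence read.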
Rab9 prom act: qHTS Assay for Rab9 Promoter Activators | Potency, µM (series often up to 9.22 µM), inactives show at the top dose activation, negative = inhibition, hits mostly activators | AID 485297, 2010 | Huh7 Rab9 promoter-luciferase reporter, luminescence, 24 h | hit rate 2.8% among 320,000; note: % of control where 0% means no effect; nearly all actives have a fitted effect of over 60% in size
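Huh7 cells stably carrying Rab9 promoter–luciferase reporter, plated 1500 cells/well, compound added after 2 h and incubated 24 h at 37 °C; luciferase luminescence then read after 10 min with detection reagent.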
SMN2 splice up: qHTS Assay for Enhancers of SMN2 Splice Variant Expression; Potency, µM (series often up to 46.1 µM), inactives show at the top dose activity change, positive = activation, hits mostly activators; HEK293 SMN2-luciferase splicing reporter, luminescence, 30-36 h; AID 1458, 2008; hit rate 2.8% among 210,000; note: % of control where 0% means no effect; nearly all actives have a fitted effect of over 55% in size
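qHTS luciferase splicing reporter: luminescence rises when SMN2 exon 7 is included in transfected HEK293 cells. Compound exposure lasted 30-36 h at 37C, with 4.5 mM final sodium butyrate as control, followed by a ONE-Glo read.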
ELG1 DNA repair: qHTS screen for small molecules that inhibit ELG1-dependent DNA repair in human embryonic kidney (HEK293T) cells expressing luciferase-tagged ELG1 | HEK293T ELG1-luciferase reporter, luminescence, 16 h; DNA damage induced by 5-fluorouridine | Potency, µM (titrated, usually from 46.1 µM), for inactives: at the top dose activity change, negative = inhibition, actives largely listed as inhibitors | hit rate 2.3% among 330,000 | AID 504467, 2011; note: % is set by controls: 0 for no effect and ±100 for the full control effect; nearly all actives have a fitted effect of over 55% in size
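Quantitative HTS, concentration-response format. 2,000 cells/well co-treated with 5-fluorouridine and compound, 16 hr in 5% CO2 at 37 °C; ONE-Glo luminescence read after 30 min.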
NPC1 prom act: qHTS Assay for NPC1 Promoter Activators; Huh7 NPC1 promoter luciferase reporter, 24 h; Potency, µM (series often up to 9.22 µM), without a hit: at the highest dose activation, usual class: activators; hit rate 2.4% among 320,000; AID 485313, 2010; note: % of control where 0% means no effect; nearly all actives have a fitted effect of over 60% in size
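Stable NPC1-promoter luciferase Huh7 line; cpd (DMSO) 24 h, 37 °C, 5% CO2; Amplite luciferase reagent 10 min RT; luminescence readout. qHTS format.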
ELG1 genotox: qHTS screen for small molecules that induce genotoxicity in human embryonic kidney (HEK293T) cells expressing luciferase-tagged ELG1. HEK293T ELG1-luciferase reporter, luminescence, 16 h. Potency, µM (titrated, usually from 46 µM), without a hit: at the top dose activity change, positive = activation, usual class: activators. hit rate 1.3% among 330,000; note: % of control where 0% means no effect; nearly all actives have a fitted effect of over 60% in size
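ELG1-luciferase HEK293T cells, 2,000/well; compound pinned in; 16 hr, 37 °C, 5% CO2; ONE-Glo, 30 min RT; luminescence on CCD imager.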
An asterisk follows results filed as active; ? = inconclusive; . = no result given; [ ] = another dose, or the depositor's remark. Shown are actives, neighbours in structure and some others; about 9.2% of the full set was active somewhere. Calls come from the whole dose curve; as a rule, active = well fitted curve in the direction sought with a large enough effect; inconclusive = small, poorly fitted or top-dose-only effect, or another doubt; inactive = no such curve, though single readings can be large; an effect the other way counts as inactive or inconclusive. Potency is the fitted concentration of half-maximal effect.

SMILES	FLuc counter	Rab9 prom act	SMN2 splice up	ELG1 DNA repair	NPC1 prom act	ELG1 genotox
N#C/C(=N\Nc1ccccc1)C(=N)N1CCCCCC1	3.4µM*	1µM*	.	?	1.8µM*	?
CCCCNC(=O)c1cc(-c2ccc3c(c2)OCO3)on1	2.7µM*	2µM*	.	?	3.5µM*	?
Cn1ncc(Br)c1C(=O)N/N=C/c1ccc(OS(=O)(=O)c2ccccc2)cc1	1%	-1%	2%	1%	3%	6%
CC(=O)c1cccc(NC(=O)c2cc3ccccn3n2)c1	3.4µM*	4µM*	24%	?	1.8µM*	18µM*
O=C(CCN1CCN(CCO)CC1)Nc1ccc(C2CCCC2)cc1	4%	-3%	-17%	-9%	-9%	2%
CCCc1ccc(Oc2cc(NN3CCCCC3)c([N+](=O)[O-])cc2[N+](=O)[O-])cc1	0%	-2%	.	-12%	-4%	3%
COc1ccccc1C(=O)NCC(=O)OCc1csc(-c2ccccc2)n1	-14%	11%	?	?	1%	6%
Cc1cccc(OCC(=O)N/N=C/c2cccn2C)c1	-16%	-6%	.	2%	-4%	3%
Cc1ccccc1C(=O)N1CCN(c2ccc(N3CCOCC3)nn2)CC1	4%	-1%	.	16%	0%	-2%
Cc1[nH]c2ccccc2c1/C=C/c1cc[n+](C)cc1	2%	-43%	-26%	-4%	-36%	-22%
CCN(CC)c1ccc(/C=N/NC(=O)c2ccccn2)cc1	2.4µM*	0.71µM*	.	?	0.45µM*	?
C/C=C1/C(=O)C[C@@H]2[C@H]3CCC4=CC(=O)CC[C@]4(C)[C@@H]3CC[C@]12C	.	.	-47%	.	.	.
CCNc1ccc(C(=O)OCC(=O)c2cc(C)n(Cc3ccc4c(c3)OCO4)c2C)cc1[N+](=O)[O-]	2%	-6%	-8%[1.84 µM]	7%	-1%	2%
C=CCNC(=O)/C(C#N)=C/c1ccc2c(c1)OCCO2	12µM*	7%	-5%	?	0%	13%
O=C(NC1CCCC1)C1CCN(C(=O)c2ccc(-c3ccccc3)cc2)CC1	4%	-2%	.	-3%	-3%	-6%
CCCN1C(=O)S/C(=C/c2ccc(N3CCOCC3)o2)C1=O	?	?	.	?	25%	?
CSc1ncccc1C(=O)OCC(=O)c1cc2ccccc2o1	21µM*	-9%	5%	-2%	10%	3%
O=C(CSc1nnc(Cc2ccccc2)o1)c1ccccc1	?	5%	5%	?	13%	?
COc1ccc(C(=O)/C(C#N)=N/Nc2ccc([N+](=O)[O-])cc2)cc1	-19%	-52%	-69%	1.3µM*	-37%	-14%
O=C1c2ccccc2C(=O)N1OCc1ccccc1	?	-5%	-4%	2%	4%	-3%
Cc1ccc(C)c(NC(=O)Cn2cnc3nc4c(cc3c2=O)CCCC4)c1	-1%	.	.	.	.	.
Cc1cccc(NC(=O)/C(C#N)=C/c2ccc(F)cc2)n1	5.4µM*	0%	.	-6%	2%	-8%
Nc1ccc(C(=O)Nc2ccco2)cc1	-1%	21%	?	?	13%	11%
Oc1ccc(OCc2ccccc2)cc1	.	.	4%[20.6 µM]	.	.	.
CC(C)(C)N=C1NN=C(c2cc3ccccc3o2)CS1	1.9µM*	0.4µM*	.	?	0.63µM*	?
SMILES	FLuc counter	Rab9 prom act	SMN2 splice up	ELG1 DNA repair	NPC1 prom act	ELG1 genotox
CC1/C(=N/O)CC(c2ccccc2)NC1c1ccccc1 (centres undefined)	1%	-1%	-20%	-3%	1%	-6%
CC(=O)N1c2nc(C(C)C)nn2C2(CCCCC2)[C@@H]2CCCC[C@@H]21	4%	.	.	.	.	.
Cc1cc(C)cc(Nc2nc(-c3ccc(S(=O)(=O)N4CCCC4)cc3)cs2)c1	2%	-8%	-53%	23µM*	-10%	-14%
Cc1csc(NC(=O)c2ccccc2)n1	9.5µM*	3.5µM*	.	?	4µM*	?
Cc1ccc(OCC(=O)Nc2ccc(S(=O)(=O)Nc3cc(C)on3)cc2)c(Br)c1	21µM*	.	-3%	.	.	.
O=C(NN=C1CCCC1)c1n[nH]c2c1CCCC2	5.4µM*	0.63µM*	22µM*	?	2.5µM*	?
c1ccc(-c2cn(-c3ccccc3)c3[n+]2CCCS3)cc1	0%	-20%	.	21µM*	-6%	-15%
Cc1ccc(N=C2NC(=O)/C(=C/c3cccn3C)S2)c(C)c1	0%	0%	.	?	0%	-8%
O=C(Cn1nnc2ccccc21)NCc1ccccc1	13µM*	3.2µM*	11µM*	?	2.2µM*	7.3µM*
CC(C)(C)c1cc(Cl)c(O)c(NC(=S)NC(=O)c2cccnc2)c1	?	-2%	-78%	9.2µM*	-10%	-5%
Cc1cc(C)c2c(c1)C(=O)/C(=C/c1ccc(C(=O)O)cc1)CC2	19µM*	20%	.	?	19%	14%
Cc1cnc(NC(=O)c2ccc(OCC3CCCO3)cc2)s1 (centres undefined)	0.76µM*	0.13µM*	2.2µM*	?	0.5µM*	?
COc1ccc(C(=O)NCCSc2ccccc2)cc1	1.5µM*	0.35µM*	2.8µM*	?	0.35µM*	2.6µM*
Cc1cc(F)ccc1NC(=O)c1csc2c1CCC(C)C2 (centres undefined)	?	.	6.3µM*	.	.	.
CCn1nc(NC(=O)c2ccccn2)c2cc3cc(C)ccc3nc21	9.5µM*	3%	19%	?	18%	-1%
O=S(=O)(Nc1ccc(-c2cn3c(n2)SCC3)cc1)c1cccs1	-17%	-9%	-25%	-15%	-1%	3%
C=CC[C@H](CC(=O)N(CCO)Cc1ccccc1)C(=O)N[C@@H](COC(=O)[C@H](CC=C)CC(=O)OC(C)(C)C)Cc1c[nH]c2ccccc12	.	.	.	23µM*	.	-5%
O=C(NN=C1CCCCCC1)c1cc2ccccc2cc1O	17µM*	7%	.	6%	-4%	7%
O=C1[C@H](c2ccccc2)[C@@H](c2ccccc2)N1c1ccncc1	.	.	.	-5%	.	2%
CC(C#N)(NC(=O)CN1CCN(S(=O)(=O)c2ccccc2Cl)CC1)C1CC1 (centres undefined)	.	-1%	.	11%	1%	2%
Cc1ccc(C(=O)Nc2cccc(-c3ccc(N4CCOCC4)nn3)c2)cc1[N+](=O)[O-]	?	3.2µM*	.	?	?	?

From PubChem
